Results: PubChem BioAssay AID2685 (National Center for Advancing Translational Sciences (NCATS), 2010)
In all, about 320,000 compounds went through this assay and about 2,100 (0.66%) were called active. Roughly 53% stayed inconclusive and do not appear here. The call rests on the fitted dose curve; in most records, active means well fitted inhibition curve with a large enough effect in the signal ratio, with a control signal flat (not every such curve was filed as active); inconclusive means small, poorly fitted or top-dose-only effect, or effect the other way, or a change in a side signal; inactive means flat fitted curve, though single readings scatter; the % refers to the signal ratio. The full list was thinned out, with actives kept by preference.
Potency means the concentration at half of the fitted maximal effect.

Experiment: qHTS Assay for Lipid Storage Modulators in Drosophila S3 Cells;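 on cell number change: cells counted by Cell Tracker Red CMTPX staining in the red channel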
Details: BODIPY lipid droplet fluorescence, 18-24 h, cells fed with added oleic acid; cell number change: measured here: cell count max response; series mostly up to 46.1 µM
Procedure, shortened: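 Laser-scanning cytometry quantifies lipid droplet accumulation (500–530 nm total intensity; droplet/cell object ratio) in oleic acid-fed (400 uM added) Drosophila S3 cells treated with a concentration series. 20 uM Triacsin C defined 100% inhibition.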
With `N#Cc1ccc2c(c1)nc1ccccn12` the Potency was “inactive” and the cell number change was 11.1%. With `Cc1ccc(N(CC(=O)NC2CCCCC2C)S(=O)(=O)c2c(C)noc2C)cc1` (centres undefined) the Potency was “inactive” and the cell number change was 1.18%. With `CC(=O)n1cc([C@@H]2C=C(C(=O)NCc3ccccc3)O[C@H](OCCCCO)C2)c2ccccc21` the Potency was “inactive” and the cell number change was -1.9%. With `O=C(CCN1C(=O)/C(=C/c2cccs2)SC1=S)Nc1ccc(C(=O)O)c(O)c1` the Potency was “inactive” and the cell number change was -26.8%. With `O=C(O)C1CCCN1C(=O)Nc1ccc(F)cc1` (centres undefined) the Potency was 6.51 µM (active) and the cell number change was 1.35%. In the case of `COc1ccc(Cl)cc1NC(=O)Nc1ccccc1C(N)=O`, the Potency is reported as “inactive” and the cell number change is reported as 14.7%. In the case of `Cc1ccc(/C=C2/SC(=S)N(CCC(=O)N3CCN(C)CC3)C2=O)cc1`, the Potency is reported as “inactive” and the cell number change is reported as 1.31%. With `COc1ccc(NS(=O)(=O)c2ccc(N)c(C(=O)O)c2)cc1` the Potency was 20.6 µM (active) and the cell number change was 1.73%. For `O=C(c1ccc(F)cc1)C1CCN(C(=O)NCc2ccccc2)CC1`, the Potency was “inactive” and the cell number change was 2.65%. In the case of `CCOc1ccc(S(=O)(=O)N2CCCC(C(=O)NCc3ccncc3)C2)cc1C` (centres undefined), the Potency is reported as “inactive” and the cell number change is reported as 9.24%. With `CCOc1ccc(OCC(=O)Nc2ccc(S(=O)(=O)Nc3cc(C)nc(C)n3)cc2)cc1` the Potency was “inactive” and the cell number change was -4.96%. With `Fc1ccc(CN2CCN(C(c3ccccc3)c3ccccc3)CC2)cc1` the Potency was 16.4 µM (active) and the cell number change was -21.3%. With `CCOc1ccc(N=NC2C(=O)N(C(N)=S)N=C2C)cc1` (centres undefined) the Potency was 2.31 µM (active) and the cell number change was -27.4%. In the case of `COc1ccccc1N(CC(=O)Nc1ccccc1C(=O)N1CCCC1)S(C)(=O)=O`, the Potency is reported as 18.4 µM (active) and the cell number change is reported as 1.61%. With `CC(C)CC(c1nnnn1C1CCCC1)N1CCN(C(=O)c2ccco2)CC1` (centres undefined) the Potency was “inactive” and the cell number change was -2.29%. In the case of `CCN(CC)c1ccc(C(=O)OCC(=O)Nc2cc3oc4ccccc4c3cc2OC)cc1`, the Potency is reported as “inactive” and the cell number change is reported as -0.812%. For `O=C(Cn1nnc2ccccc21)OCC(=O)c1ccccc1`, the Potency was “inactive” and the cell number change was -10.5%. With `CC(C)(C)C1CCc2c(sc(NC(=O)CSc3nnc(-c4ccccc4)o3)c2C#N)C1` (centres undefined) the Potency was 4.11 µM (active) and the cell number change was -0.658%. In the case of `CCOc1ccc2nc(N3C(=O)/C(=C/c4ccc(Cl)cc4)NC3=S)sc2c1`, the Potency is reported as “inactive” and the cell number change is reported as 13.8%. In the case of `O=C(COc1nsnc1N1CCOCC1)Nc1ccc(Cl)cc1`, the Potency is reported as “inactive” and the cell number change is reported as -7.64%. For `COc1ccc(NC(=O)COC(=O)c2c3c(nc4ccccc24)CCCC3)cc1`, the Potency was “inactive” and the cell number change was -10.5%. With `Cc1ccc2nc(-c3cccc(S(=O)(=O)N4CC(C)OC(C)C4)c3)cn2c1` (centres undefined) the Potency was 16.4 µM (active) and the cell number change was -15.5%. In the case of `O=C(O)CSc1nnc(-c2ccc(Cl)cc2Cl)n1-c1ccccc1`, the Potency is reported as “inactive” and the cell number change is reported as 9.07%. In the case of `O=C(CN(C(=O)c1csnn1)c1cccc(Cl)c1)NCCc1ccccc1`, the Potency is reported as “inactive” and the cell number change is reported as 12.4%. With `Cc1ccc(NC(=O)c2ccccc2OCc2c(C)noc2C)cc1S(=O)(=O)N(C)C` the Potency was “inactive” and the cell number change was -11.7%. For `CN(C)CCOc1ccc(C(C)(C)c2ccccc2)cc1`, the Potency was “inactive” and the cell number change was 10.7%. For `CSc1nsc(SCC(=O)N2CCc3ccccc32)n1`, the Potency was “inactive” and the cell number change was -10.2%. With `CN(C)S(=O)(=O)N1CCN(C(=O)N2CCOCC2)CC1` the Potency was 5.8 µM (active) and the cell number change was -2.73%. In the case of `Cn1cc(S(=O)(=O)N2CCOCC2)cc1C(=O)Nc1ccc(Cl)cc1`, the Potency is reported as “inactive” and the cell number change is reported as 5.48%. For `COc1ccc(OC)c(/C=C/C(=O)NCCc2nc3ccccc3[nH]2)c1`, the Potency was “inactive” and the cell number change was -6.41%. With `O=C(N/N=C/c1ccc(O)cc1)c1csc2c1CCCC2` the Potency was “inactive”. In the case of `CC(=O)Nc1ccc2nc(NS(=O)(=O)c3ccc(C)cc3)sc2c1`, the Potency is reported as “inactive” and the cell number change is reported as 2.04%. With `O=C(C1CCCN(Cc2ccc(Cl)cc2)C1)N1CCCCC1` (centres undefined) the Potency was “inactive” and the cell number change was 22.8%. In the case of `Cc1ccc(NC(=O)OCc2cc(-c3ccccc3)on2)cc1`, the Potency is reported as “inactive” and the cell number change is reported as 4.96%. With `Cc1cc(C)c(S(=O)(=O)N2CCN(C(=O)N(C)C)CC2)c(C)c1` the Potency was “inactive” and the cell number change was -11%. For `CC(C)n1c(SCC(=O)N2CCN(C)CC2)nc2c1c(=O)n(C)c(=O)n2C`, the Potency was “inactive” and the cell number change was 1.32%. For `Cc1ccc(S(=O)(=O)CC(=O)Nc2nc(-c3ccccc3)cs2)cc1`, the Potency was “inactive”. In the case of `CCN(CC)CC(=O)Nc1ccc(-c2nc3cc(NC(=O)CN(CC)CC)ccc3o2)cc1`, the Potency is reported as “inactive” and the cell number change is reported as 0.429%. In the case of `CCCOc1ccccc1C(=O)N(Cc1ccco1)C1CCS(=O)(=O)C1` (centres undefined), the Potency is reported as “inactive” and the cell number change is reported as -17.8%. With `Cc1cc(=O)oc2cc(Oc3ccc([N+](=O)[O-])cc3[N+](=O)[O-])ccc12` the Potency was 20.6 µM (active) and the cell number change was -13.4%. In the case of `CC(C)C(=O)Nc1ccc(C(=O)N2CCN(C(=O)c3ccco3)CC2)cc1`, the Potency is reported as 4.61 µM (active) and the cell number change is reported as 6.86%. For `NC(=O)c1ccc(Oc2ccc(Cl)cc2)c([N+](=O)[O-])c1`, the Potency was “inactive” and the cell number change was 18.1%. With `C=CCN1C(=O)/C(=C\c2ccc(Cl)cc2)N=C1SCC(=O)NC1CCCCC1` the Potency was “inactive” and the cell number change was 1.87%. With `Cc1cc(C)c(CN2CCC(N3CCC(C(=O)NCC4CCCO4)CC3)CC2)cc1C` (centres undefined) the Potency was “inactive”. With `CC1CCCN(S(=O)(=O)c2ccc(NC(=O)CNC3CCCC3)cc2)C1` (centres undefined) the Potency was “inactive” and the cell number change was -7.89%. With `Cn1c(=O)[nH]c(=O)c2c1nc(Br)n2C/C=N/NC(N)=S` the Potency was “inactive” and the cell number change was -9.55%.
